Compound activity (PubChem BioAssay)
This is a sample that favours compounds with a hit; in the whole collection about 3.4% have one here.
Sm TGR inh = qHTS Assay for the Inhibitors of Schistosoma Mansoni Peroxiredoxins. Potency, µM (doses to about 114 µM), hits mostly inhibitors. purified TGR, DTNB reduction, TNB absorbance 405 nm. Schistosoma mansoni thioredoxin glutathione reductase (TGR), Q962Y6. actives 3% (n = 360,000). AID 485364, 2010; further: nearly all actives have a fitted effect of over 60% in size
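TGR 20 nM + NADPH 100 uM (dispensed conc.), cpd preinc 15 min RT; start with NADPH (500 uM addition) then DTNB (15 mM addition). Kinetic TNB absorbance, 405 nm filter. Four-parameter Hill fit across titration.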
FBPA Giardia inh = qHTS Assay for Inhibitors of Fructose-1,6-bisphosphate Aldolase from Giardia Lamblia; A8B2U2; purified Giardia FBPA; Potency, µM (highest dose often 59.6 µM), usual class: inhibitors; actives 0.71% (n = 290,000); AID 2451, 2010; further: nearly all actives have a fitted effect of over 55% in size
Target sequence (A8B2U2 whole entry, looked up): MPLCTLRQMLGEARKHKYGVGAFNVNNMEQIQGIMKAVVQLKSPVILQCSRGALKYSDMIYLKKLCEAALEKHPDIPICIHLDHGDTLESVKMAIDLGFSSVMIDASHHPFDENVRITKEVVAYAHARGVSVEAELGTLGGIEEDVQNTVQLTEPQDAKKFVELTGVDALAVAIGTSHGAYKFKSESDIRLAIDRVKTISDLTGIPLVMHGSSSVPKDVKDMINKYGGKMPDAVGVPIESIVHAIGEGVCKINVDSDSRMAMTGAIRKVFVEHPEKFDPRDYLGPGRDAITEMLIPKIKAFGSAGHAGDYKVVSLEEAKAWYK
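40 nM FBPA preincubated 10 min at RT with compound (up to 57.5 uM final), then substrate plus GAPDH/TPI/NAD/arsenate coupling and diaphorase/resazurin added. Fluorescence read after 20 min at RT, 525/598 nm.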
AmpC no deterg = qHTS Inhibitors of AmpC Beta-Lactamase (assay without detergent) | P00811 | AmpC nitrocefin hydrolysis, absorbance 480 nm, 0.0001% Triton | Potency, µM (highest dose often 57.1 µM), actives largely listed as inhibitors | actives 0.52% (n = 330,000) | AID 485341, 2010; further: nearly all actives have a fitted effect of over 20% in size
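AmpC (5.3 nM in the dispensed reagent) in 20 mM phosphate pH 7.0 with 0.01% (detergent screen) or 0.0001% Triton X-100 was preincubated with compounds for 15 min at room temperature. Nitrocefin was then added from an 800 uM solution, and hydrolysis was followed at 480 nm.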
AmpC detergent = qHTS Inhibitors of AmpC Beta-Lactamase (assay with detergent). AmpC hydrolysis of nitrocefin, absorbance 480 nm, 0.01% Triton. P00811. actives 0.041% (n = 370,000). AID 485294, 2010. Potency, µM (series often up to 114 µM), actives largely listed as inhibitors; further: nearly all actives have a fitted effect of over 25% in size
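AmpC (5.3 nM in the dispensed reagent) in 20 mM phosphate pH 7.0 with 0.01% (detergent screen) or 0.0001% Triton X-100 was preincubated with compounds for 15 min at room temperature. Nitrocefin was then added from an 800 uM solution, and hydrolysis was followed at 480 nm.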
RE007 growth inh = qHTS Assay for Inhibitors of the HIV-1 protein Vpr; actives 0.21% (n = 360,000); AID 651644, 2012; Potency, µM (series often up to 92.2 µM), usual class: inhibitors; S. pombe RE007 Vpr strain, BacTiter-Glo ATP luminescence, 24 h; active means well fitted falling curve with a large enough effect; inconclusive means small, poorly fitted or top-dose-only effect; inactive means no such curve, though single readings can be large or run the other way; further: nearly all actives have a fitted effect of over 50% in size
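Fission yeast RE007 carrying one integrated HIV-1 vpr copy, seeded at OD 0.01 in PMG+AL medium with 23 nL pinned compound. Grown 24 h at 30 degrees; viability read by BacTiter-Glo luminescence after 5 min.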
Numbers stand for hits; - = inactive; ? = inconclusive; . = no result given. Unless noted, the call rests on the fitted dose curve; in most records, active means well fitted curve in the direction sought with a large enough effect; inconclusive means small, poorly fitted or top-dose-only effect, or another doubt; inactive means no such curve, though single readings can be large; an effect the other way counts as inactive or inconclusive.

SMILES | Sm TGR inh | FBPA Giardia inh | AmpC no deterg | AmpC detergent | RE007 growth inh
CCCOc1ccc(C2C(C(=O)c3ccc(C)o3)=C(O)C(=O)N2CCN2CCOCC2)cc1OC (stereo not given) | 39.8µM | - | - | - | -
COc1ccc(NC(=O)C23CCC(C)(C(=O)O2)C3(C)C)cc1 (stereo not given) | - | - | - | ? | -
CCOC(=O)C(NC(=O)c1cccc(Cl)c1)(Nc1sc2c(c1C(N)=O)CCC2)C(F)(F)F (stereo not given) | 40µM | - | - | ? | -
C=CCN1C(=O)NC(=O)/C(=C\c2ccc(-c3ccccc3[N+](=O)[O-])o2)C1=O | ? | - | - | - | -
Cc1nnc(NC(=O)C2CCN(C(=O)c3ccco3)CC2)s1 | - | - | - | - | -
COC(=O)c1sccc1-c1ccc(C(N)=O)o1 | 50.1µM | - | - | - | .
COc1cc(C2NC(=S)NC(O)(C(F)(F)F)C2C(=O)c2cccs2)cc(OC)c1O (stereo not given) | - | - | - | - | -
Oc1ccc(CNc2ccc(F)cc2)c2cccnc12 | ? | - | - | ? | ?
CN(Cc1ccon1)C(=O)CC1C(=O)NCCN1Cc1cccc(F)c1F (stereo not given) | ? | . | - | - | -
Cc1nnc(NC(=O)CSc2ncn(-c3ccccc3)n2)s1 | - | - | - | - | -
Cc1cccc(OCCOCCSc2ncccn2)c1 | - | - | - | - | -
CCCOC1CCCN(C(=O)CCCn2nnnc2CN2CCOCC2)C1 (stereo not given) | - | - | - | - | -
Cc1ccc(C2CC(c3ccco3)n3ncnc3N2)cc1 (stereo not given) | - | - | - | - | -
Cc1cc(C)c(S(=O)(=O)NCC(c2ccco2)S(=O)(=O)c2ccccc2)c(C)c1 (stereo not given) | 18µM | . | . | - | .
CC(=O)N1[C@H](Cc2ccccc2)C=C[C@]1(C)C(=O)NCc1ccc(C)o1 | 8.91µM | - | - | - | -
O=C(/C=C/c1cccs1)Nc1nc(-c2ccccc2)cs1 | - | - | - | - | -
CCOc1cc(NC(=O)C2CC2)c(OCC)cc1NC(=O)c1cc(OC)c(OC)c(OC)c1 | - | - | - | - | -
Cc1c(Cl)cnc(NC(=O)COC(=O)/C=C/c2ccco2)c1Cl | 10µM | . | - | ? | -
O=C(CN1CCN(c2ncccn2)CC1)NCc1ccc2c(c1)OCO2 | - | - | - | - | -
Cc1cc(CN2CCC(N3CCC(C(=O)NC4CC4)CC3)CC2)cc(C)c1O | 44.7µM | . | - | - | -
O=[N+]([O-])c1ccc(O)c2cccnc12 | - | ? | - | - | -
COc1ccc(NC(=O)/C(C#N)=C\c2ccc(N3CCOCC3)o2)cc1 | 44.7µM | - | - | - | -
O=C(COc1ccc2c(c1)oc(=O)c1ccccc12)N[C@@H](Cc1ccccc1)C(=O)O | - | - | - | - | -
COc1ccc(CNC(=S)Nc2ccccc2-c2ccccc2)cc1 | - | - | - | - | .
Cn1c(SCC(=O)Nc2ccc(Cl)cc2F)nnc1-c1ccco1 | 35µM | - | - | - | -
SMILES | Sm TGR inh | FBPA Giardia inh | AmpC no deterg | AmpC detergent | RE007 growth inh
O=S(=O)(c1ccc2ccccc2c1)N1CCN(c2ccc(O)cc2)CC1 | . | . | 10µM | . | -
Cc1ccsc1/C=N/Nc1nc(=O)[nH]nc1C | - | ? | - | - | 12.6µM
CC(=O)C1=C(C)N(Cc2ccco2)C(=O)N[C@@H]1c1ccccc1 | . | - | . | . | .
O=C(NCc1ccc(/C=c2\sc3n(c2=O)CCN=3)o1)C(=O)Nc1ccccc1 | 35µM | ? | - | - | .
Cc1cc(NC(=O)CN(C)S(=O)(=O)c2ccc(-c3ccc(=O)[nH]n3)s2)ccc1Br | - | - | - | ? | -
O=C(CC1C(=O)NCCN1Cc1ccc(Cl)c(F)c1)NCC1CCOCC1 (stereo not given) | 39.8µM | - | - | - | -
O=C(NCc1ccco1)/C(=C/c1ccco1)NC(=O)c1ccco1 | 25µM | - | - | - | -
Cc1cccc(/C=N/NC(=O)c2ccccc2OCc2cccc(Br)c2)n1 | - | - | - | - | -
COc1cc2c(cc1OC)C1C(=O)c3c(O)cc4c(c3OC1CO2)C=CC(C)(C)O4 (stereo not given) | . | - | . | . | .
COc1ccc(Cl)cc1NC(=O)Cn1nnc2sc(-c3ccccc3)cc2c1=O | - | . | . | - | .
CC(=O)NC(c1ccccc1)c1cc(Cl)c2cccnc2c1O (stereo not given) | - | - | - | - | -
CCC(SC1=NCCS1)C(=O)Nc1nnc(-c2ccccc2OC)s1 (stereo not given) | - | - | 10µM | - | -
